Screening data: PubChem, Pan Lab, Icahn School of Medicine at Mount Sinai
RBX1-CUL1 inh: human ROC1-CUL1 E3 ligase inhibition. P62877+Q13616. in vitro K48 di-Ub FRET, acceptor:donor ratio, 45 min. inhibition, % at 10 µM. hit rate 0.6% among 140,000. AID 1347404; in the data active means inhibition above about 25%
An asterisk follows results filed as active. The sample as a whole holds a higher share of hits than the screen did.

For CCN1C(=O)S/C(=C/c2ccc(-c3cccc(C(=O)O)c3C)o2)C1=O the results were RBX1-CUL1 inh 10.
N=C1/C(=C\c2ccc(OC(=O)c3ccc(F)cc3)c(Cl)c2)C(=O)N=C2SC(c3ccco3)=NN12 was read as RBX1-CUL1 inh 13.
`O=C(Nc1ccccc1)NS(=O)(=O)c1cnccc1Sc1ccccc1Cl` gave RBX1-CUL1 inh -6.
O=C1NN(c2ccccc2)C(=O)/C1=C/c1cc(Br)ccc1OCc1ccc(Cl)c(Cl)c1 was read as RBX1-CUL1 inh 72*.
For Cc1cc(C)n(-c2nc(Nc3ccc(OC(F)(F)Cl)cc3)nc(-n3nc(C)cc3C)n2)n1 the results were RBX1-CUL1 inh -5.
`Cc1ccc(NC(=O)CCCn2c(=O)c3cccn3c3cccnc32)cc1C` gave RBX1-CUL1 inh -5.
For Cc1ccc(SCC(=O)Nc2nc(C(C)(C)C)cs2)cc1 the results were RBX1-CUL1 inh 6.
Screening COC(=O)c1cc(CNC(=O)COc2ccccc2)cc(NC(=O)C2(c3ccc(Cl)cc3)CC2)c1 returned RBX1-CUL1 inh 4.
COc1ccc(/C=C2/C(=O)NN(c3ccc(I)cc3)C2=O)cc1 was read as RBX1-CUL1 inh 2.
For CC(=O)Nc1ccc(-n2cccc2)cc1 the results were RBX1-CUL1 inh -3.
For CCOc1cc(-c2ccc(O)cc2)cc(=O)c2c(C)oc(C)c12 the results were RBX1-CUL1 inh -18.
COc1ccc(C2c3c(n[nH]c3-c3cccs3)OC(=N)C2C#N)cc1OC (configuration not stated) was read as RBX1-CUL1 inh 6.
Screening CC(C)(C)n1cnc2cc(NC(=O)c3ccco3)ccc21 returned RBX1-CUL1 inh 11.
c1ccc2nc3c(nc2c1)c1ccccc1n3CN1CCCCC1 was read as RBX1-CUL1 inh 2.
Screening CCOc1ccc(CNC(=O)CSc2nnc(C)c3c(C)n(-c4ccccc4)nc23)cc1 returned RBX1-CUL1 inh -13.
O=C1NN(c2ccc(I)cc2)C(=O)/C1=C\c1cccc(I)c1 was read as RBX1-CUL1 inh 4.
Screening C[n+]1c2ccccc2n2nc3c(cc21)c1cccc2cccc3c21 returned RBX1-CUL1 inh 13.
Screening CCN(CC)c1ccc(/C=C2/C(=O)NN(c3cccc(Br)c3)C2=O)cc1 returned RBX1-CUL1 inh 0.
CC(C)C1=NN2C(=N)/C(=C/c3ccc(-c4cc(Cl)cc(Cl)c4)o3)C(=O)N=C2S1 was read as RBX1-CUL1 inh -1.
`CCN1C(=O)C(C=Nc2ccc(C(F)(F)F)cc2Cl)C(=O)N(CC)C1=S` gave RBX1-CUL1 inh 8.
`CCOc1cc(C2C(C(=O)c3cc4ccccc4o3)C(=O)C(=O)N2Cc2ccco2)ccc1O` (configuration not stated) gave RBX1-CUL1 inh 3.
CCOc1ccc(NC(=S)Nc2ccc3nsnc3c2)cc1 was read as RBX1-CUL1 inh 51*.
For Cc1c(C(=O)O)cccc1-c1ccc(/C=C2/SC(=O)N(Cc3cc4c(cc3Cl)OCO4)C2=O)o1 the results were RBX1-CUL1 inh 6.
Screening O=C(c1ccc(N2CCC(NCC3(N4CCOCC4)CCCCC3)CC2)cc1)N1CCCC(O)C1 (configuration not stated) returned RBX1-CUL1 inh 3.
Screening O=C(COc1ccc(F)cc1)N1CCN(c2ccccc2F)CC1 returned RBX1-CUL1 inh -4.
COc1ccc2cccc(/C=C3\C(=O)NN(c4ccc(Cl)c(Cl)c4)C3=O)c2c1 was read as RBX1-CUL1 inh 8.
Screening CCOc1ccc(NC(=O)C(=O)NCCc2csc(-c3ccc(C(F)(F)F)cc3)n2)cc1 returned RBX1-CUL1 inh 4.
O=c1[nH]nnc2c1sc1nc3c(c(-c4ccc(Cl)cc4)c12)CCCC3 was read as RBX1-CUL1 inh 3.
CCCc1c(O)nc(SC2CC(=O)N(c3ccc(Oc4ccccc4)cc3)C2=O)[nH]c1=O (configuration not stated) was read as RBX1-CUL1 inh 5.
`CCCCCNS(=O)(=O)c1ccc(N2CCCCS2(=O)=O)cc1` gave RBX1-CUL1 inh -8.
Screening CC1(C)C(C=C(Cl)Cl)C1C(=O)NCc1ccc2c(c1)OCO2 (configuration not stated) returned RBX1-CUL1 inh 8.
CCOC(=O)C1=C(C)N=c2s/c(=C/c3cc(Br)c(O)c(Br)c3)c(=O)n2C1c1ccc(Cl)cc1 (configuration not stated) was read as RBX1-CUL1 inh 83*.
Screening C=C(C)C1CC=C(C)/C(=N/NC(=O)CCCOc2ccc(Cl)cc2Cl)C1 (configuration not stated) returned RBX1-CUL1 inh -2.
Screening COCc1cn(CC2CCN(C(=O)NCc3ccccc3F)CC2)nn1 returned RBX1-CUL1 inh -8.
For COc1ccc(C(=O)C2C(=O)C(=O)N(CCCN(C)C)C2c2ccc(C)cc2)cc1OC (configuration not stated) the results were RBX1-CUL1 inh -8.
CC(C)(Oc1ccc(Cl)cc1)C(=O)Nc1ccc(Cl)cc1Cl was read as RBX1-CUL1 inh 0.
O=C1CCCN1CCCC(=O)N1CCCC(CCc2cccc(F)c2)C1 (configuration not stated) was read as RBX1-CUL1 inh 3.
O=C(/C=C/c1c(Cl)cccc1Cl)Nc1ncccn1 was read as RBX1-CUL1 inh -3.
For CCOC(=O)c1ccc(N2NC(=O)/C(=C/c3ccc(-c4ccc(Br)cc4C(=O)O)o3)C2=O)cc1 the results were RBX1-CUL1 inh 98*.
COc1ccc2ccc3c4ccccc4c(OC)cc3c2c1 was read as RBX1-CUL1 inh 1.
CC(C)CCCC(C)C1CCC2[C@@H](C(=O)O)C([C@@]3(C)CCC=CC3=O)CC[C@]12C (some centres not stated) was read as RBX1-CUL1 inh 97*.
Screening O=C1NN(c2ccc(I)cc2)C(=O)/C1=C/c1ccc(Cl)cc1 returned RBX1-CUL1 inh 59*.
O=C1NN(c2cccc(Cl)c2)C(=O)/C1=C\c1ccc(-c2ccc(C(=O)O)c(Cl)c2)o1 was read as RBX1-CUL1 inh 44*.
`COC(=O)COc1ccccc1/C=C1\C(=O)NC(=O)N(c2ccc(C34CC5CC(CC(C5)C3)C4)cc2)C1=O` gave RBX1-CUL1 inh 41*.
Screening CSc1nc(C)cc(Nc2cccc(C(=O)O)c2)n1 returned RBX1-CUL1 inh -4.
Screening CCOC(=O)c1ccc2nc(COc3ccc(Cl)cc3)[nH]c2c1 returned RBX1-CUL1 inh -3.
For Cc1cccc(OC(=O)c2snnc2C)c1 the results were RBX1-CUL1 inh -8.
Screening CCc1ccc(C2C(C(=O)c3ccc4c(c3)CC(C)O4)C(=O)C(=O)N2CCOC)cc1 (configuration not stated) returned RBX1-CUL1 inh 15.
`Cc1ccc(CN2C(=O)S/C(=C\c3ccc(-c4ccc(C(=O)O)c(Cl)c4)o3)C2=O)cc1` gave RBX1-CUL1 inh 69*.
Screening Cc1cccc(/C=C2/C(=N)N3N=C(c4ccccc4Cl)SC3=NC2=O)c1 returned RBX1-CUL1 inh 5.
For Cc1ccc2c(c1)Oc1nc3ccccc3nc1N2S(=O)(=O)c1ccc(Cl)cc1 the results were RBX1-CUL1 inh 2.
C[n+]1c2ccccc2n2nc3c(cc21)c1cccnc1c1ncccc31 was read as RBX1-CUL1 inh -4.
For Cc1ccc(-c2[nH]nc3c2C(c2ccc4c(c2)OCO4)C(C#N)C(=N)O3)cc1 (configuration not stated) the results were RBX1-CUL1 inh 1.
Screening CC(=O)Oc1c(Cl)c(=O)n(C)c2ccccc12 returned RBX1-CUL1 inh 60*.
Screening CC1=Nc2nc(SCc3cccc(C)c3)nn2C(c2cccs2)C1C(=O)Nc1ccc(C)cc1C (configuration not stated) returned RBX1-CUL1 inh -1.
Screening CCOC(=O)C1=C(c2ccccc2)N=c2s/c(=C\c3ccc([N+](=O)[O-])o3)c(=O)n2C1c1cccc(OC)c1 (configuration not stated) returned RBX1-CUL1 inh -5.
For COc1ccc(Br)cc1CNc1ccc(O)cc1 the results were RBX1-CUL1 inh 41*.
Screening COc1ccc2[nH]cc(CCNC(=O)c3cnn(-c4ccc(C)cc4)c3C3CCN(C(=O)OC(C)(C)C)CC3)c2c1 returned RBX1-CUL1 inh 2.
Screening C=CCOc1c(Br)cc(CNc2nccs2)cc1OCC returned RBX1-CUL1 inh 10.
Screening CC(C)(C)c1ccc(C(=O)N2CCC(C(=O)Nc3ccc(OCc4ccccc4)cc3)CC2)cc1 returned RBX1-CUL1 inh 4.
